Pol eta inh: qHTS for Inhibitors of Polymerase Eta | Potency, µM (titrated, usually from 114 µM), for the others: at the highest dose activity change, negative = inhibition, actives largely listed as inhibitors | DNA polymerase eta (Homo sapiens), Q9Y253 | recombinant Pol eta, fluorescent DNA replication assay | hit rate 1.2% among 390,000 | AID 588591, 2011; further: potency means the concentration at half of the fitted maximal effect; on the % scale 0 is the no-effect control and ±100 the full control effect
Target sequence (Q9Y253 whole entry, looked up): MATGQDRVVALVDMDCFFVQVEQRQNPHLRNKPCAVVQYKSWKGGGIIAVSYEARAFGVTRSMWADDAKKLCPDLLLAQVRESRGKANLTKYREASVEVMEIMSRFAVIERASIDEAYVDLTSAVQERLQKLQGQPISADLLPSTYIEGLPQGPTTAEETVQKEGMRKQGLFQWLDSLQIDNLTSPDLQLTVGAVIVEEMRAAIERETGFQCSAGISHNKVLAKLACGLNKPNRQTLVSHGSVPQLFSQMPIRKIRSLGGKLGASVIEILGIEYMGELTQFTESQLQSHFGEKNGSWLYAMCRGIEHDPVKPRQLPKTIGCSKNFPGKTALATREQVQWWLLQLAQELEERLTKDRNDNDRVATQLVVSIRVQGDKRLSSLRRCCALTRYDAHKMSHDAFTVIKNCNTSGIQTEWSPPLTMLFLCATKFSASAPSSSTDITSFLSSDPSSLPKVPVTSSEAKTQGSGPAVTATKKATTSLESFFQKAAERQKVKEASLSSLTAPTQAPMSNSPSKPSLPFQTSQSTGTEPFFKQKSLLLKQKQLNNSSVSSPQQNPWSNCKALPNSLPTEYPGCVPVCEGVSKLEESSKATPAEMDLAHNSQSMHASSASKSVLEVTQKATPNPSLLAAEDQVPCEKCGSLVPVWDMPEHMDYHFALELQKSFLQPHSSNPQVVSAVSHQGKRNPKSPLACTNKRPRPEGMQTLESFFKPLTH
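Pol eta (10 nM) was preincubated with compounds for 15 min at room temperature, after which fluorescent replication substrate (50 nM final) was added to start the reaction. Fluorescence was read kinetically at 0 and 10 min.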
POLK inh: qHTS for Inhibitors of Polymerase Kappa | DNA polymerase kappa (Homo sapiens), Q9UBT6 | purified Pol kappa, fluorescent DNA synthesis assay, 10 min | Potency, µM (highest dose often 107 µM), inactives show top-dose activity, negative = inhibition, actives largely listed as inhibitors | hit rate 0.53% among 400,000 | AID 588579, 2011; further: potency means the concentration at half of the fitted maximal effect; on the % scale 0 is the no-effect control and ±100 the full control effect
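10 nM Pol kappa preincubated 15 min at room temperature with compounds, then reaction started with substrate at 50 nM final. Fluorescence read kinetically at 0 and 10 min; buffer-only wells served as negative control.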
PI5P4Ka inh: qHTS for Inhibitors of phosphatidylinositol 5-phosphate 4-kinase (PI5P4K); PI5P4Kalpha enzyme, ADP-Glo luminescence, 60 min; stronger effect = lower value; Phosphatidylinositol 5-phosphate 4-kinase type-2 alpha (Homo sapiens), P48426; hit rate 1.2% among 330,000; max response, %; active means max response of -50% or lower; inconclusive means between -30% and -50%; inactive means -30% or higher; further: value at the top dose of about 77 µM; on the % scale 0 is the no-effect control and ±100 the full control effect
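ADP-Glo luminescence end-point read after a 60 min room-temperature kinase reaction of PI5P4Kalpha plus substrate, initiated with ATP at 5 microM final. Buffer: 0.038 M HEPES pH 7.4, EGTA, 0.1% CHAPS, 5% DMSO.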
WRN helicase inh: qHTS for Inhibitors of WRN Helicase; Bifunctional 3'-5' exonuclease/ATP-dependent helicase WRN (Homo sapiens), Q14191; Potency, µM (series often up to 114 µM), for the others: at the top dose activity change, negative = inhibition, actives largely listed as inhibitors; AID 651768, 2012; WRN helicase unwinding, fluorescent forked duplex, kinetic; hit rate 0.46% among 360,000; further: potency means the concentration at half of the fitted maximal effect; on the % scale 0 is the no-effect control and ±100 the full control effect; nearly all actives have a fitted effect of over 55% in size
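WRN at 20 nM final was preincubated with compound for 15 min at room temperature; reaction started with 100 nM forked duplex oligonucleotide carrying fluorophore and quencher plus 2 mM ATP (final). Unwinding followed kinetically by red fluorescence (ex 525/em 598 nm).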
Pol beta inh: qHTS Assay for Inhibitors of DNA Polymerase Beta | hit rate 1.3% among 340,000 | Potency, µM (top dose mostly 114 µM), for inactives: top-dose activity change, negative = inhibition, most hits filed as inhibitors | P06746 | Pol beta primer extension/strand displacement, fluorescence kinetic; further: potency means the concentration at half of the fitted maximal effect; on the % scale 0 is the no-effect control and ±100 the full control effect
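Reaction started by 50 nM substrate onto compound-treated Pol beta (10 nM, 15 min preincubation, room temperature); plates read at 0 min and 10 min. Normalized concentration-effect data fitted by four-parameter Hill equation.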
POLI inh: qHTS for Inhibitors of Polymerase Iota; DNA polymerase iota (Homo sapiens), Q9UNA4; Pol iota fluorescent replication assay, 10 min; Potency, µM (highest dose often 115 µM), inactives show at the highest dose activity, negative = inhibition, hits mostly inhibitors; hit rate 1% among 390,000; AID 588590, 2011; further: potency means the concentration at half of the fitted maximal effect
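Pol iota at 10 nM preincubated 15 min with compounds at room temperature; reaction started with fluorescent substrate, 50 nM final. Fluorescence read kinetically at 0 and 10 min; buffer-only wells as negative control.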
* hit, by the source's call; [ ] = dose if it differs, or a comment. Only some compounds are listed: those with a hit (about 2.8% of all), similar ones and a draw of the others. Unless noted, the call rests on the fitted dose curve; in most records, active means well fitted curve in the direction sought with a large enough effect; inconclusive means small, poorly fitted or top-dose-only effect, or another doubt; inactive means no such curve, though single readings can be large; an effect the other way counts as inactive or inconclusive.

For Cc1cc(C)c(NC(=O)CN2C(=O)CCn3nc(-c4cccn4C)cc32)c(C)c1 the results were Pol eta inh -7.3%, POLK inh -11.4%[60.1 µM], Pol beta inh 16.1% and POLI inh 1.8%.
Screening COc1cc(/C=C/C(=O)c2ccc(NS(=O)(=O)c3ccc(C)cc3)cc2)ccc1OC(F)F returned Pol eta inh inconclusive, POLK inh -9.3%, PI5P4Ka inh 12.1, WRN helicase inh -9.0%, Pol beta inh -0.7% and POLI inh -19.2%.
Screening Cc1ccc(/C=N/Nc2nncn2N)cc1 returned Pol eta inh -6.1%, POLK inh -2.2%, PI5P4Ka inh -0.4, WRN helicase inh 0.1%[11.6 µM], Pol beta inh 8.8% and POLI inh 0.891µM*.
`O=c1oc2ccccc2c(O)c1/C=C1\C=Nc2ccccc21` gave Pol eta inh 9.0%, POLK inh -14.1%, PI5P4Ka inh -56.2*, WRN helicase inh -31.2%, Pol beta inh -13.9% and POLI inh inconclusive.
`CCOc1ccc(NS(=O)(=O)c2ccc(NS(=O)(=O)c3ccccc3)cc2)cc1` gave Pol eta inh -4.9%, POLK inh -31.9%, WRN helicase inh -16.3%, Pol beta inh -29.8% and POLI inh 0.3%.
CCc1ccc(C(=O)c2cn(CC(=O)Nc3ccc(OC)cc3)c3cc4c(cc3c2=O)OCO4)cc1 was read as Pol eta inh -7.2%, POLK inh -1.3%, Pol beta inh inconclusive and POLI inh 26.8%.
`Nc1c(Cl)c(Cl)nc(C(=O)OCC(=O)N2CCCC2=O)c1Cl` gave Pol eta inh inconclusive, POLK inh -11.4%, PI5P4Ka inh -21.7, WRN helicase inh -13.0% and POLI inh inconclusive.
Screening COc1cccc(NC(=O)CCc2c(C)nc3ncnn3c2C)c1 returned Pol eta inh -11.8%, POLK inh 3.4%, Pol beta inh 34.7% and POLI inh 7.6%.
Screening CCCCCCCCCCCCCCCCCCN(CCCCCCCCCCCCCCCCCC)c1ccc(/C=C/c2ccc(C=O)cc2)cc1 returned POLK inh -19.8% and POLI inh 21.0%.
`Cc1c(C(=O)O)sc2nc(/C=C/c3cccc(O)c3)[nH]c(=O)c12` gave Pol eta inh 35.5µM*, POLK inh -13.3%, PI5P4Ka inh -76.8*, WRN helicase inh inconclusive, Pol beta inh -1.8% and POLI inh inconclusive.
O=S(=O)(NC1=NCCCCC1)c1ccc2sc(NS(=O)(=O)c3ccc4ccccc4c3)nc2c1 was read as Pol eta inh inconclusive, POLK inh -20.3%, PI5P4Ka inh -27.6, WRN helicase inh 2.6%, Pol beta inh 1.3% and POLI inh 11.2µM*.
For CCOc1ccccc1NC(=O)CSc1nc2c([nH]c3ccccc32)c(=O)n1-c1ccccc1 the results were Pol eta inh 10.2%, POLK inh -6.4%[60.1 µM], Pol beta inh -0.1% and POLI inh 14.1%.
CCc1ccc(-c2nc3cc(NC(=O)c4ccc(F)cc4)ccc3o2)cc1 was read as Pol eta inh -13.6%, POLK inh 11.9%, Pol beta inh -7.1% and POLI inh 30.9%.
For COc1ccc(CNC(=O)C2CCN(c3nc4ccccc4[nH]3)CC2)c(OC)c1 the results were Pol eta inh -18.7%, POLK inh -3.8%[60.1 µM], Pol beta inh -0.1% and POLI inh 14.2%.
Screening NS(=O)(=O)c1ccc(CCNC(=O)Cn2c(=O)c3cccn3c3ccc(F)cc32)cc1 returned Pol eta inh 6.1%, POLK inh -13.4%, Pol beta inh 44.7µM* and POLI inh -8.2%.
CC(C)COC(=O)Cn1nnc2sc(-c3ccccc3)cc2c1=O was read as POLK inh -2.7%, Pol beta inh 36.2% and POLI inh 14.1%.
COc1ccc(/C=C(\C#N)C(=O)Nc2cccc3ncccc23)cc1OC was read as Pol eta inh -6.2%, POLK inh -12.5%, PI5P4Ka inh -1.4, WRN helicase inh -3.9%, Pol beta inh -1.8% and POLI inh 5.7%.
For CCc1ccc(NC(=O)CSc2nnc(-c3nonc3NC(C)=O)n2-c2ccccc2)cc1 the results were Pol eta inh -19.0%, POLK inh -7.6%, Pol beta inh 19.5% and POLI inh 9.8%.
`CCOC(=O)c1cnc(SSc2ncc(C(=O)OCC)c(N)n2)nc1N` gave Pol eta inh 3.2%, POLK inh -6.6%, PI5P4Ka inh -70.9*, WRN helicase inh 1.1%, Pol beta inh 12.7% and POLI inh -5.8%.
Screening Cc1ccc(NC(=O)c2ccc(Cl)c(N3C(=O)C=CC3=O)c2)cc1 returned Pol eta inh -2.6%, POLK inh -9.5%, PI5P4Ka inh -68.0*, WRN helicase inh 50.1µM*, Pol beta inh 1.0% and POLI inh 2.4%.
For FC(F)(F)c1cccc(N2CCC(N=CN3CCCCCC3)=N2)c1 the results were Pol eta inh 89.1µM*, POLK inh -11.6%, PI5P4Ka inh -1.0, WRN helicase inh 0.3%[57.1 µM], Pol beta inh 9.1% and POLI inh -11.9%.
For Cc1ccc(O)c(NC(=O)COCc2cc(-c3ccco3)on2)c1 the results were Pol eta inh 13.0%, POLK inh -3.2%, Pol beta inh 9.1% and POLI inh 11.1%.
`CCCCC(=O)Nc1cccc(OCc2cc(=O)n3ccccc3n2)c1` gave Pol eta inh -4.0%, POLK inh -8.1%[60.1 µM], Pol beta inh 11.5% and POLI inh -21.9%.
`CC(C)S(=O)(=O)C1=NSC2=NC(=O)/C(=C\c3ccc(OC(=O)c4ccco4)cc3)C(=N)N21` gave Pol eta inh inconclusive, POLK inh -0.6%, PI5P4Ka inh -76.1*, WRN helicase inh -22.2%, Pol beta inh 22.8% and POLI inh 13.4%.
`O=C(N/N=C\c1cccnc1)c1cc(-c2ccc(Cl)s2)[nH]n1` gave Pol eta inh inconclusive, POLK inh -38.9%, PI5P4Ka inh -24.8, WRN helicase inh inconclusive, Pol beta inh 14.1µM* and POLI inh inconclusive.
`O=C(C1CCC(Cn2c(=O)c3sccc3n(Cc3cccc(F)c3)c2=O)CC1)N1CCOCC1` (stereo not given) gave Pol eta inh -9.9%, POLK inh -10.6%, Pol beta inh -5.6% and POLI inh 20.0%.
